# Measurements from the supplement of paper PMC6555819.
# Tests used:
# Assay in all cases: PBM binding z-score (relative to random genomic background probes); higher = stronger binding; sequences stand for … in GC…GCGATTGACAGCGTAGAATGAAGG
# [1] = tested on: FXR:RXRa (NR concentration 270 nM, RXRa partner concentration 90 nM)
# Procedure, shortened: (§1)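 Probes were double-stranded and carried 34-nt variable regions with direct-repeat seeds, single-nucleotide variants, half-site ablations and random human genomic background sequences, printed on custom Agilent 4×180K protein-binding microarrays. Arrays were incubated 1 h with ligand-free nuclear receptor dimers in PBS pH 7.4, 2% milk, 0.02% Triton X-100, 1 mM DTT, 0.2 mg/mL BSA and 0.4 mg/ml salmon testes DNA. Antibodies against each partner (one per run) detected binding, and scanned fluorescence was regression-normalized. Binding z-scores use the random background probes as reference.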
# [2] = tested on: LXRa:RXRa (NR concentration 270 nM, RXRa partner concentration 90 nM)
# Procedure, shortened: as §1
# [3] = tested on: LXRa homodimer (NR concentration 270 nM)
# Procedure, shortened: as §1
# [4] = tested on: LXRb:RXRa (NR concentration 270 nM, RXRa partner concentration 90 nM)
# Procedure, shortened: as §1
# [5] = tested on: LXRb homodimer (NR concentration 270 nM)
# Procedure, shortened: as §1
# [6] = tested on: PPARa:RXRa (NR concentration 270 nM, RXRa partner concentration 90 nM)
# Procedure, shortened: as §1
# [7] = tested on: PPARg:RXRa (NR concentration 180 nM, RXRa partner concentration 90 nM)
# Procedure, shortened: as §1
# [8] = tested on: PPARg:RXRa 270nM:90nM, anti-RXR (NR concentration 270 nM, RXRa partner concentration 90 nM)
# Procedure, shortened: as §1
# [9] = tested on: PPARg:RXRa 30nM:10nM, anti-RXR (NR concentration 30 nM, RXRa partner concentration 10 nM)
# Procedure, shortened: as §1
# [10] = tested on: PPARg:RXRa 90nM:30nM, anti-RXR (NR concentration 90 nM, RXRa partner concentration 30 nM)
# Procedure, shortened: as §1
Sequence,PBM binding z-score [1],PBM binding z-score [2],PBM binding z-score [3],PBM binding z-score [4],PBM binding z-score [5],PBM binding z-score [6],PBM binding z-score [7],PBM binding z-score [8],PBM binding z-score [9],PBM binding z-score [10]
TCTATTAGTTGATTAGGGCAACCAAAACAGCGGA,0.762,0.673,0.188,0.699,0.773,1.06,0.435,2.01,3.9,2.83
CCAACTGGGGCATAAGGTTACCATAAGCCAGCCC,0.142,1.69,-0.161,0.858,-1.05,2.56,3.63,3.93,1.9,3.24
TCATATAGGTAAACAGGTGAAACTCCGTAAGTTA,0.937,1.06,0.143,0.976,-0.264,2.64,2.96,3.47,4.07,3.7
TAGCCTAGGTCAATGGGCCAGTATAGTACGCATC,3.09,2.16,-0.016,1.51,-0.146,3.27,2.95,2.83,0.834,1.67
TAGCCTAGGACAGATCGGGCCAGTATACGCTATA,-1.33,-1.15,-0.706,-1.34,-0.794,-1.96,0.367,-0.842,-0.355,-0.623
TCTTCTAGGTCAACGATGGTCAGCTAATCTGCTA,4,3.57,0.955,2.54,2.65,4.34,6.09,5.82,5.08,5.64
GCTCGGAGGACACGGTCAGAGCTTTGTCCGTAGA,-0.337,-0.705,-0.568,-0.918,-1.3,-0.523,-0.859,-0.893,-1.3,-1.06
CGTCCAAGGTCAATGGTAGGTCAGTGAAAGCATT,6.69,5.38,2.66,4.27,0.432,5.14,3.76,4.73,1.28,3.54
AGTCAAAGTTCATGTAGGTAACGTAAGATATGCT,6.48,5.94,4.83,3.65,1.37,4.9,6.75,6.37,3.09,5.61
CGTCCAAGGTCAGAGAGGTAAGTGAATGCCGAGT,4.98,3.18,0.174,2.39,-0.0952,3.93,2.19,2.66,0.414,1.42
TGAATGAGGTTATAAGAACAGGGAACGTTGCAAA,1.63,1.18,-0.262,1.03,0.118,2.32,1.33,1.6,0.909,1.08
TCATATATGTAATACAGGTGAAAGTCGGCATCTA,0.656,0.799,0.168,0.857,0.395,2.14,2.09,3.12,3.65,3.4
CAAACTAGATCAAGGTCAAAGTCGGTTTGTGCCA,4.53,4.46,3.64,3.65,0.973,4.54,3.63,3.99,1.31,2.91
AGTATTAGTTGAGACGAGGGCAACCGATAGGTTG,0.842,0.556,0.129,0.258,0.115,0.567,0.552,0.313,0.0784,0.559
ACAGACAGGTCATGAAGGTAACTCAGGCTATCAT,5.65,4.39,0.927,3.31,0.862,4.77,3.76,3.6,1.23,2.19
CAAACTAGGTCACGAAGGGTCAAAGTCGAATGAC,7.24,7.09,4.6,6.6,1.09,6.41,10.1,7.95,7.11,8.2
AGTCAAAGTTCAGAACGAGGTAACGTAAAGCACG,4.06,3.73,1.34,1.78,0.533,3.26,4.48,4.72,1.77,4.12
ATATCTAGGTTAGCTGGGGTCATTCAGACTAGGC,4.62,5.44,3.33,4.64,2.06,5.23,5.59,5.22,2.61,4.47
TCTTGTAGATCAAGCAGGTTAAGAAGGCCTGAGT,0.0541,0.0936,-0.218,0.226,-0.745,0.84,-0.304,1.15,2.45,1.9
CATCCAAGGTCAAGGTCAGTGAAAGAGACTCGAA,7.77,6.14,2.48,5.1,2.11,6.02,7.17,6.56,3.3,5.45
TCCTATAGGTAATACAGGTGAAAGTCGGCATCTA,0.774,0.986,-0.00145,0.839,0.103,1.84,0.918,1.91,3.2,2.41
GCGAATGGGGCATCAGCAGGTTACCATAACTTAA,-0.164,-0.221,-0.232,0.924,-0.446,0.796,0.281,-0.0121,-0.215,-0.384
CGTCAAAGTTCAACTAAGGTAACGTAGAGCACGC,7.03,5.95,4.18,4.04,1.71,5.1,5.31,5.6,2.54,4.47
AGTCAAAGCTCATCTAGGTAACGTAAGATATGCT,-0.387,-0.578,-0.275,-0.318,-0.689,0.0609,0.604,0.302,-0.0105,0.0855
CTCGAAAGGTCGGATGAGGTGAGTATACGGATAA,2.61,2.09,0.0368,1.69,-0.334,3.17,1.02,1.66,0.432,0.958

Sequence,PBM binding z-score [1],PBM binding z-score [2],PBM binding z-score [3],PBM binding z-score [4],PBM binding z-score [5],PBM binding z-score [6],PBM binding z-score [7],PBM binding z-score [8],PBM binding z-score [9],PBM binding z-score [10]
TCGAGTAGGTTATGGGCATTCAGAATGGCGTCGA,-0.455,0.186,-0.538,-0.2,-1.18,0.825,0.399,1.47,0.906,1.13
GCAGACAGGTGAAACGCGGGTAACTCAGGGTGGC,0.0652,0.351,-0.771,-0.193,-1.11,0.839,0.342,-0.106,-0.712,-0.458
TTACCAAGGTGAAAGGTCGTTGATGCACGCCTTG,3.49,3.43,0.252,2.79,-0.555,5.38,9.01,7.94,6.67,8.46
TCTAGTTGGTCAAAGGTCACAGACTCGAAATGCG,6.15,6.04,3.48,5.55,1.44,6.87,11.5,10,10.8,11.2
GCTACAGGGTCAAGGCCAGAGTACGCGTATTGAT,6.86,3.95,-0.363,3.53,-0.375,5.71,5.03,4.94,1.93,3.59
TCTTGTAGATCAATAGAGGTTAAGAATGTGCGCT,0.658,2.14,0.456,1.44,0.239,1.91,0.259,1.56,2.73,1.97
ATTCAAAGTTCAGGACGAGGTAACGTAAAGCACG,4.14,4.12,1.92,2.22,1.06,3.21,2.19,2.41,1.01,1.54
TCTGCTAGGTCAACGATGGTTAGCTAATCTGCTA,3.1,2.08,-0.301,1.46,-0.085,3.09,2.34,3.09,1.82,2.54
TCTGCAAGGTCAGTTGGTCAGCTAACGAGCTGCC,4.25,2.88,-0.037,2.09,1.17,3.4,1.45,2.47,1.5,1.72
CCTGCTAGGCCAATGGTCAGCTAAAGCAGCTCGC,-0.614,-0.503,-0.698,-0.914,-0.839,-0.216,0.706,2.33,0.142,1.6
CCTACTGGGCCAAAGGTCATTGATTCCAATGCTC,4.82,5.3,4.17,4.72,0.913,6.33,12,10.5,10.7,11.4
CCTCGGAGGACAGAAGGTCAGAGCTGTCCGCTTT,1.38,1.63,-0.0944,1.03,-0.587,1.84,-0.203,0.708,-0.69,-0.00592
CCAGACAGGTGAAAGGTGACTCAGTCTGGTACGC,1.34,1.27,-0.086,1.33,-0.308,4.15,6.88,6.76,5.26,7.19
AGTCAAAGTTCAGGACGAGGCAACGTAAAGCACG,3.7,3.55,1.2,1.5,-0.0334,3.22,4.51,4.56,1.57,3.42
ATATGTCGGTTAAGGGTCATTCAGGTTGGTTCGC,4.54,4.44,3.12,4.03,1.48,5.44,8.83,8.47,7.13,9.33
TAGCCTAGGTCATTCAGGGACCAGTATAGAAAGC,4.75,3.39,0.547,2.25,0.504,3.62,2.01,2.24,0.478,1.37
TCATATAGGTAAATGCTAGGTGAAAGGCCGATCT,0.626,1.07,0.239,0.994,0.0512,1.93,1.81,3.17,3.62,3.95
CCTATTAGTTGACCGTAAGGGCAACCGAAGCTCG,1.88,0.908,0.863,0.769,0.64,0.834,0.00382,0.48,-0.271,-0.155
TTACCAAGGTGAAAGTCGTTGATCCCTCTGTAGA,0.729,0.757,-0.418,0.587,-0.747,2.1,0.615,1.61,0.371,1.12
GCGACTGGGGAATCAGCAGGTTACCATAACTTAA,-0.766,-0.57,-0.287,0.0771,-1.25,0.0843,0.0906,-0.19,-0.448,-0.292
CCGACTGGGGCAGAAAGGTTACCAGACCATCCGG,0.0987,0.481,-0.312,0.525,-1.23,2.1,1.47,2.61,0.619,2.04
TCTAGCAGGCCAGAGGATCACTCAAGAGGTACGG,-0.551,-0.271,-0.763,-0.773,-1.43,-0.206,0.826,1.2,1.53,1.43
ACTTACGGGCCAACGAGGTTATAGCACGCGTATA,0.283,0.557,-0.119,0.645,-0.0337,1.16,0.891,0.372,0.0261,0.602
CAAACTAGGTCACCGGAAGGTCAAAGGCCGCATG,6.24,5.81,4.23,5.17,1.01,6.34,9.9,7.75,6.27,7.97
